Shown are actives, neighbours in structure and some others; about 7.8% of the full set was active somewhere.
MARV entry inh – blocks Marburg virus binding to or entry into cells. Marburg virus pseudotyped entry inhibition, cell reporter. Potency, µM (highest dose often 37.8 µM), inactives show top-dose activity change, negative = inhibition, usual class: inhibitors. hit rate 1.8% among 300,000. AID 540276; calls by dose curve; tested in HEK293 cells; further: potency means the concentration at half of the fitted maximal effect
VACV Venus inh – inhibitors of vaccinia virus (Venus reporter) | Potency, µM (highest dose often 36.5 µM), for inactives: top-dose activity change, negative = inhibition, actives largely listed as inhibitors | hit rate 0.46% among 330,000 | Vaccinia virus Venus reporter expression, fluorescence; calls by dose curve; tested in A549 cells; further: potency means the concentration at half of the fitted maximal effect; nearly all actives have a fitted effect of over 30% in size
HCV inh – inhibitors of hepatitis C virus infection; Huh7.5.1 HCVcc-Cre infection, luciferase reporter, 44 h; hit rate 3.4% among 340,000; Potency, µM (highest dose often 41.8 µM), for inactives: at the top dose activity change, negative = inhibition, usual class: inhibitors; active means well fitted inhibition curve with a large enough effect; inconclusive means small, poorly fitted or top-dose-only effect, or another doubt; inactive means no such curve, though single readings can be large or run the other way; further: potency means the concentration at half of the fitted maximal effect
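Whole-lifecycle infectious HCVcc-Cre system; cells 1,000/well, compound then virus (~0.5 moi) added 4 h after plating, 44 h culture. Luciferase read 15 sec following 15 min substrate incubation, room temp.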
LASV entry inh – inhibitors of Lassa virus binding or cell entry; Lassa virus pseudotype entry inhibition, cell reporter; Potency, µM (doses to about 37.9 µM), for inactives: at the top dose activity change, negative = inhibition, usual class: inhibitors; hit rate 1.2% among 300,000; calls by dose curve; tested in HEK293 cells; further: potency means the concentration at half of the fitted maximal effect; nearly all actives have a fitted effect of over 50% in size
HCMV antiviral – inhibitors of human cytomegalovirus | HFF cells, HCMV-luciferase reporter, 72 h; hits give low values | activity change, negative = inhibition, % at 57.5 µM | hit rate 4.5% among 410,000; in the data active means activity change below about -60%; inconclusive means no clear call, values can overlap the other calls; inactive means above about -39%
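HFF cells seeded 16 h at 37C, treated with compounds, infected with luciferase-reporter HCMV at MOI 1 PFU/cell; luciferase read at 72 h post infection, normalized to buffer-only and Salinomycin controls.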
VACV mCherry inh – inhibitors of vaccinia virus infection (mCherry reporter signal) | Vaccinia virus mCherry reporter infection, fluorescence | Potency, µM (titrated, usually from 36.5 µM), for inactives: at the top dose activity change, negative = inhibition, hits mostly inhibitors | hit rate 0.63% among 310,000; calls by dose curve; tested in A549 cells; further: potency means the concentration at half of the fitted maximal effect; nearly all actives have a fitted effect of over 35% in size
An asterisk follows results filed as active; i = inactive; u = inconclusive; x = no result shown; ! = not active in a repeat; [ ] = remark or other dose. On the % scale 0 is the no-effect control and ±100 the full control effect.

SMILES	MARV entry inh	VACV Venus inh	HCV inh	LASV entry inh	HCMV antiviral	VACV mCherry inh
C/C(=N\Nc1nc(C)cc(-c2ccccc2)n1)c1ccc(O)cc1	x	x	11µM*	x	-89*	x
CCOc1ccc(C(=O)N2CCC(C(=O)c3ccc4c(c3)OCCO4)CC2)cc1	-16%	x	10µM*	-20%	u	x
COc1ccc(N2CCN(C(=O)COC(=O)CNC(=O)c3ccc(Cl)cc3Cl)CC2)cc1	27%	-6%	10%	7%	-22	-20%
Cc1onc(-c2ccc(Cl)cc2)c1-c1ccnc(SCC(=O)Nc2cc(Cl)cc(Cl)c2)n1	7.9µM*	-5%	16µM*	u	-15	-6%
CCOC(=O)C1(C(=O)OCC)Cc2ccc(C(C)=O)cc2C1	-20%[14.2 µM]	x	x	u	x	x
C/C(CC(=O)NC(C)(C)C)=N\NC(N)=S	u	u	17%	15%[46.1 µM]	-19	10µM*
O=c1cc(-c2ccccc2F)[nH]c2cc3c(cc12)OCO3	16%	x	x	9%	x	x
COc1ccccc1N1CCN(C(=O)c2ccc3nc(-c4ccco4)c(-c4ccco4)nc3c2)CC1	21µM*	u	11µM*!	u	-8	11µM*
Cc1cccc(N2CCN(C(=O)C3CCN(C(=O)c4cc5sccc5n4C)CC3)CC2C)c1 (stereo not drawn)	u	-4%[7.34 µM]	x	x	-84*	-2%[7.34 µM]
N#Cc1ccc2nc(-c3ccc(CN4CCC(n5cc(-c6ccccc6)[nH]c5=O)CC4)cc3)c(-c3ccccc3)nc2c1	x	x	x	x	-99*	x
CN1CCN(C(c2ccc(C(F)(F)F)cc2)c2ccc3cccnc3c2O)CC1 (stereo not drawn)	u	-18%	11µM*	7.9µM*	-97*	u
O=C(NNC1OC(CO)C(O)C(O)C1O)c1cccnc1 (stereo not drawn)	-2%[14.2 µM]	1%	-1%	8%	-62*	-7%
CN1CCN(C2Cc3cc(F)ccc3Sc3ccc(Cl)cc32)CC1 (stereo not drawn)	x	x	-13%	x	-9	x
Nc1nonc1-c1nc2ccccc2n1Cc1ccc(Cl)cc1	8%	x	12%	-16%	20	x
COc1cccc(Nc2nccc3[nH]c(-c4cccc(C(F)(F)F)c4)nc23)c1	x	x	x	x	-18	x
COC(=O)C1=C2C=C(C)CC(C)N2C(=O)NC1c1ccccc1 (stereo not drawn)	30%[14.2 µM]	x	x	x	x	x
COc1ccc(O)cc1	x	21%	0.79µM*	x	14	27%
CS(=O)(=O)c1ccccc1NC(=O)COc1ccccc1C(=O)Nc1ccccc1	x	-17%	x	x	x	i
CCN1CCN(C(c2cccc(F)c2)c2c(O)cc(C)n(Cc3ccco3)c2=O)CC1 (stereo not drawn)	x	-13%	x	u	23	-21%
O=C(CNc1cccc(S(=O)(=O)N2CCCCC2)c1)Nc1ccc(C(F)(F)F)cc1	x	u	x	x	-79*	-23%
COC(=O)c1c(NC(=O)Cc2ccccc2)sc2c1CCN(C(C)C)C2	x	-23%	u	x	-28	u
CCOc1ccc2nc(N[C@@](NC(=O)CC)(C(=O)OC)C(F)(F)F)sc2c1	2%	x	x	x	x	x
CCOC(=O)c1c(-c2ccc(C)cc2)csc1NC(=S)NC(=O)c1ccccc1	1.8µM*	x	u	2.1µM*	u	x
COc1cc(C2OCC3C(c4ccc(OC5OC(CO)C(O)C(O)C5O)c(OC)c4)OCC23)ccc1O (stereo not drawn)	x	-5%	-8%	x	37	-5%
CCn1nnc2cc(C(=O)Nc3ccc(Br)cc3F)ccc21	x	-2%	x	u	15	1%
SMILES	MARV entry inh	VACV Venus inh	HCV inh	LASV entry inh	HCMV antiviral	VACV mCherry inh
CCN(CC)S(=O)(=O)c1cc(NC(=O)C2CCN(c3ncnc4sc(C)c(C)c34)CC2)ccc1Cl	3.5µM*	u	6.3µM*	u	-82*	u
CCN(CC)c1ccc(C(=O)Nc2cccc(F)c2)cc1	u	u	10µM*	u	-24	x
CC1CCCN(S(=O)(=O)c2ccc(NC(=O)CNC3CCCC3)cc2)C1 (stereo not drawn)	u	-10%	-11%	-1%	u	-12%
Nc1nccc(/C=C/c2c(F)cccc2Cl)n1	-26%[46.1 µM]	-19%	-7%	3%	-68*	-12%
CC(C)Oc1ccc(C(=O)N2CC(=O)Nc3ccc(F)cc3C2c2ccc(F)cc2)cc1 (stereo not drawn)	-4%[46.1 µM]	-12%	x	u	12	-11%
COc1ccc(C(=O)NCC2(c3ccc(OC)c(OC)c3)CCCC2)c(OC)c1	x	x	14µM*	x	41	x
COc1cc2oc(=O)c(CC(=O)NCc3ccc(OC)c(OC)c3)c(C)c2cc1Cl	15%[46.1 µM]	2%	x	8%[46.1 µM]	19	4%
CCCCNc1c2c(nc3c(-c4ccccc4)c(C)nn13)CCC2	0%	x	-20%	3%	-2	x
O=C(CCN1C(=O)/C(=C/C=C/c2ccccc2)SC1=S)Nc1ccccn1	-29%	-3%	11%	u	-65*	i
COc1ccc(NC(=O)c2[nH]c(C)c(C(C)=O)c2C)cc1Cl	u	-8%	u	u	336	-9%
CCCCNC(=O)c1cc2nc3c(c(C(F)(F)F)n2n1)CCc1ccccc1-3	20%	-19%	3%	14%	24	-7%
CC(=O)c1cccc(NS(=O)(=O)c2ccc(N/C=C\C(=O)c3ccc(C)cc3)cc2)c1	u	u	u	-3%	-2	-9%
COc1ccc(C(O)c2nc3ccccc3s2)cc1 (stereo not drawn)	0%	x	x	x	x	x
Cc1ccc(C)c(N2CCN(C(=O)c3cc4sccc4n3C)CC2)c1	18µM*	x	u	u	-30	x
O=S(=O)(c1ccc2c(c1)OCCO2)N1CCN(c2ncnc3sccc23)CC1	u	-22%	1µM*	u	-91*	u
Fc1ccc(C(CCCn2nnc(-c3cccnc3)n2)c2ccc(F)cc2)cc1	u	u	u	-8%	-76*	u
O=[N+]([O-])c1ccc(O)c(/C=N/Nc2nn[nH]n2)c1	14%[46.1 µM]	-9%	3%	-26%[46.1 µM]	29	i
Cn1cccc1C(=O)OCC(=O)Nc1ccc2c(c1)OCCO2	6.3µM*	-7%	-7%	7.1µM*	132	-6%
O=C1CN(C(=O)c2ccc(Cl)c(S(=O)(=O)N3CCc4ccccc43)c2)c2ccccc2N1	3.5µM*	-13%	-24%	u	u	u
O=C(CCCc1ccccc1)NCCc1ccccc1	x	x	-3%	x	34	x
COc1ccc(C(=O)/C=C2/C(=O)Nc3ccccc32)cc1OC	x	-24%	u	x	48	i
Cc1nn(C)c(C)c1CN(Cc1nc(CCC(C)C)no1)C(C)C	u	-13%	1µM*	u	-83*	-12%
O=C(Nc1ccc2oc(-c3ccccc3)nc2c1)c1cc(-n2cnnc2)ccc1Cl	-14%	x	u	u	-3	x
COc1cc(C(=O)NCC(=O)N/N=C(C)\C=C\c2ccccc2)cc(OC)c1OC	-23%[46.1 µM]	-29%	u	-11%[46.1 µM]	-73*	u
Cc1ccc2c(c1)-c1c(cnn1CC(=O)N1CCN(c3ccccc3F)CC1)CO2	-11%[46.1 µM]	-11%	x	x	-87*	-16%

Source: PubChem BioAssay
